Data reported in PubChem BioAssay (NCATS).
Records with an inconclusive call do not appear. Unmarked numbers belong to inactive results. Calls of active or inactive are those of the source. Calls follow the shape of the dose curve; as a rule, active = well fitted inhibition curve with a large enough effect; inconclusive = small, poorly fitted or top-dose-only effect; inactive = no such curve, though single readings can be large or run the other way.

Tested on: Zika virus NS2B-NS3 protease (linked construct)
Assay: Primary screen NINDS Rhodamine qHTS for Zika virus inhibitors (AID 1347160); also: nearly all actives have a fitted effect of over 55% in size
Conditions: purified NS2B-NS3 protease, Rhodamine110 substrate fluorescence; series mostly up to 57.1 µM; activity change, negative = inhibition: at the top concentration
Outline: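 Purified linked NS2B-NS3 protease (NS2B hydrophilic domain joined to NS3 protease by flexible linker), 25 nM in 10 mM Tris-HCl pH 8.0, 0.01% Tween 20. Compounds titrated, 15 min preincubation at room temperature; 1.5 microM Rhodamine110 substrate, FITC fluorescence change over 15 min.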
% is scaled to controls: 0 for no effect and ±100 for the full control effect.

Compound	activity change, negative = inhibition	outcome
O=S(=O)(NCc1ccccn1)c1ccc(Br)c2ccccc12	21.6%	
O=C(Nc1nc2cc(C(F)(F)F)cc(NC3CC3)n2n1)c1cccnc1	-9.03%	
COc1cc2c(cc1OC(C)C)[C@H](c1ccc(Cl)cc1)N(c1ccc(N(C)CC3CCC(N4CCN(C)C(=O)C4)CC3)cc1)C(=O)C2 (stereo partly specified)	16.4%	
C=C1C(=O)OC2/C=C(/C)C3=CC(=O)C(C)(CC(OC(=O)/C(C)=C/COC(C)=O)C12)O3 (stereo unspecified)	-5.43% [at 33.1 µM]	
NC(=O)c1cnc(N[C@@H]2CCCC[C@H]2N)nc1Nc1cccc(-n2nccn2)c1	11%	
C=CC(=O)Nc1cc(-n2c(=O)ccc3cnc4ccc(-c5ccc(NS(C)(=O)=O)cc5)cc4c32)ccc1C		inactive
O=C1NC(=O)C(c2cnc3ccccn23)=C1c1cn2c3c(cc(F)cc13)CN(C(=O)N1CCCCC1)CC2	-29.6%	
NC(=O)N1CCC(CC(=O)N2CCC(C3c4ncc(Br)cc4CCc4cc(Cl)cc(Br)c43)CC2)CC1 (stereo unspecified)	11.4%	
C=CC(=O)N1CC(N2CCN(C(=O)CNc3cc(C4CC4)c(Cl)cc3O)CC2)C1	0.888%	
CC(C)c1noc(C2CCN(c3ncnc(Nc4ccc(S(C)(=O)=O)cc4F)c3[N+](=O)[O-])CC2)n1		inactive
COc1c2c(nc3occc13)C(CC=C(C)C)(OC)C(O)CC2 (stereo unspecified)		inactive [at 33.1 µM]
C=C1C(=O)O[C@@H]2[C@H]3C(C)=CC(=O)C3=C(C)CC[C@@H]12		inactive
COc1cc2c(NC3CCN(C(C)C)CC3)nc(N3CCC(F)(F)CC3)nc2cc1OCCCN1CCCC1	24.4%	
Cc1cccc(C#Cc2cc(F)cc(C#N)c2)n1	72.4%	
Cc1nc(N2CCN(C(=O)c3ccco3)CC2)c2c3c(sc2n1)CCCC3	-13.9%	
Nc1nc2c(nc(Br)n2[C@@H]2O[C@@H]3COP(=O)(O)O[C@H]3[C@H]2O)c(=O)[nH]1	0.0358%	
C=C1[C@@H](OC(C)=O)CC[C@@]2(C)[C@@H](OC(C)=O)[C@H](OC(C)=O)C3=C(C)C[C@H](OC(=O)C(C)CC)[C@@H]([C@@H](OC(C)=O)[C@H]12)C3(C)C (stereo partly specified)	-15.9% [at 15.1 µM]	
CNc1ccc([N+](=O)[O-])c(Nc2ccc3[nH]ncc3c2)n1	9.2%	

Compound	activity change, negative = inhibition	outcome
C=C1C(=O)O[C@@H]2[C@H]3C(C)=CC(=O)C3=C(C)[C@@H](OC(=O)/C(C)=C\C)[C@H](O)[C@@H]12	12.3% [at 33.1 µM]	
C=C1C(=O)OC2/C=C(\CO)CC/C=C(\C=O)C(O)C(OC(=O)C(C)CC)C12 (stereo unspecified)	-7.54% [at 33.1 µM]	
CS/C=C/C(=O)O[C@@H]1CCC2=CC(=O)C(=C(C)C)C[C@]2(C)[C@H]1C	-5.56% [at 33.1 µM]	
NS(=O)(=O)c1ccc(N2N=C(c3ccccc3)CC2c2ccccc2)cc1 (stereo unspecified)	9.16%	
COc1ccc(-n2c(SCCCN3C(=O)c4cccc5cccc(c45)C3=O)nnc2-c2ccncc2)cc1	0.647%	
C1=Cc2ccccc2C(=C2CCN(CCCCc3nn[nH]n3)CC2)c2ccccc21		inactive
CC(=O)OC1CC(C)C2(CCC3(CC(=O)OC3O)O2)C2(C)CCCC(C)(C)C12 (stereo unspecified)	-26.8% [at 33.1 µM]	
C/C=C(\C)C(=O)O[C@@H]1[C@@H](C)[C@]2(O)[C@@H]3C=C(C)C(=O)[C@H]3CC(CO)=C[C@H]2C2C(C)(C)[C@@]21OC(=O)C(C)CC (stereo partly specified)		inactive [at 33.1 µM]
COc1cc(F)c(C(C)C)cc1-c1ccc(C(F)(F)F)cc1CN1C(=O)OC(c2cc(C(F)(F)F)cc(C(F)(F)F)c2)C1C (stereo unspecified)	-8.06%	
COC1=CC(=O)O/C1=C(/OC)[C@@H]1O[C@H]1c1ccccc1	16.3%	
COc1cc(OC)c(NC(=O)c2ccc(Cc3cc4c(cc3C)C(C)(C)CCC4(C)C)o2)c(OC)c1	-25.4%	
Cc1cccc(N2CCN(C(=O)c3cc(S(=O)(=O)N(C)C)ccc3N3CCCC3)CC2)c1C	1.33%	
CC(C)(Cc1ccccc1)NCC(O)c1ccc(O)c(NS(C)(=O)=O)c1 (stereo unspecified)		inactive
Cc1sc2c(c1C)C(c1ccc(Cl)cc1)=N[C@H](CC(=O)NCCCCNC(=O)COc1cccc3c1C(=O)N([C@H]1CCC(=O)NC1=O)C3=O)c1nnc(C)n1-2	-3.88%	
CC(=O)OC1C(OC(=O)c2ccccc2)C2C(C)(C)CCC(OC(C)=O)C2(C)C23CCC(C)(C2)C(=O)CC13 (stereo unspecified)	-15% [at 33.1 µM]	
CN(C)CCOC(C)(c1ccccc1)c1ccc(Cl)cc1 (stereo unspecified)	183%	
COc1cc(N2CCC(O)CC2)ccc1Nc1nc(Nc2ccccc2S(=O)(=O)C(C)C)c2[nH]cnc2n1	42.1%	
C=C1C(=O)O[C@H]2/C=C(/C)[C@@H](OC(C)=O)C/C=C(\C)C[C@@H](OC(=O)/C(=C/C)COC(=O)/C(=C/C)CO)[C@@H]12	1.62% [at 33.1 µM]	
